Screening results: PubChem, National Center for Advancing Translational Sciences (NCATS)
SW480 rerep – DNA re-replication induction in SW480 cells. SW480 DNA re-replication, Hoechst DNA content imaging, 48 h. Potency, µM (titrated, usually from 46.1 µM), usual class: activators. 340,000 compounds, 1.8% hits; further: nearly all actives have a fitted effect of over 55% in size
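Image-based DNA-content assay: after two days of treatment, nuclei were labelled with the DNA dye Hoechst and imaged, and hits were compounds raising the count of nuclei showing high fluorescence intensity.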
TDP1 cell noCPT – qHTS for Inhibitors of human tyrosyl-DNA phosphodiesterase 1 (TDP1): qHTS in cells in absence of CPT. DT40 Tdp1-/- hTDP1 cells, no CPT, ATP luminescence, 48 h. AID 686978, 2013. 420,000 compounds, 15% hits. Potency, µM (doses to about 46.2 µM), most hits filed as inhibitors; further: nearly all actives have a fitted effect of over 55% in size
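Chicken DT40 Tdp1-/- cells stably complemented with human TDP1 were seeded at 400 cells/well with DMSO in place of 20 nM camptothecin. After compound pinning, cells grew at least 48 hr at 37 °C; viability read by CellTiter-Glo luminescence.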
BCR signal inh – inhibitors of chronic active B-cell receptor signaling. ABC-DLBCL IkBa-CBG/CBR reporter, luminescence ratio, 4 h. Potency, µM (highest dose often 46.1 µM), usual class: inhibitors. 340,000 compounds, 0.05% hits; active means well fitted inhibition curve with a large enough effect in the signal ratio, with a control signal flat, not every such curve was filed as active; inconclusive means small, poorly fitted or top-dose-only effect, or effect the other way, or a change in a side signal; the % refers to the signal ratio
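Doxycycline induced both beetle luciferases in TMD8 lymphoma cells; IKK-driven degradation limits the IkappaBalpha-fused green signal, while red luminescence normalises for cell number and nonspecific effects. Compounds tested up to 46 uM, 4 hrs.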
DT40 TDP1 CPT – growth inhibition of DT40 Tdp1-/-;hTDP1 cells with camptothecin (screen for TDP1 inhibitors); chicken DT40 Tdp1-/-;hTDP1 cells + 20 nM CPT, ATP luminescence, 48 h; Potency, µM (top dose mostly 46.2 µM), hits mostly inhibitors; 420,000 compounds, 12% hits; AID 686979; further: nearly all actives have a fitted effect of over 55% in size
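Cell growth measured by CellTiter-Glo luminescence after a minimum 48 h, 37 C compound exposure with 20 nM CPT in Tdp1-knockout DT40 cells stably expressing hTDP1, seeded 400/well; qHTS titration format.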
MCF10A rereplic – inducers of DNA re-replication in MCF 10A breast cells. 350,000 compounds, 2.9% hits. Potency, µM (series often up to 46.1 µM), usual class: activators. MCF 10A DNA re-replication, Hoechst nuclear intensity, 48 h; further: nearly all actives have a fitted effect of over 50% in size
IL1B secr inh – inflammasome signaling inhibition, IL-1 beta readout | THP-1 LPS/ATP IL-1B secretion, AlphaLISA, 16 h; active compounds read low | activity change, % at 57.5 µM | 360,000 compounds, 4.7% hits; in the data active means activity change below about -50%; inconclusive means mostly about -30% to -49%
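THP-1 cells pretreated 1 hr with compounds (up to 57.5 uM final), then stimulated with LPS (250 ng/mL final) plus ATP (1.25 mM final); secreted IL-1B measured by AlphaLISA after 16 hr, decreased signal indicating inhibition.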
Hits are given with their value; i = inactive; ? = inconclusive; nt = not tested or not shown; [ ] = remark or other dose. This is a sample that favours compounds with a hit; in the whole collection about 19% have one here. Unless noted, the call rests on the fitted dose curve; in most records, active means well fitted curve in the direction sought with a large enough effect; inconclusive means small, poorly fitted or top-dose-only effect, or another doubt; inactive means no such curve, though single readings can be large; an effect the other way counts as inactive or inconclusive.

SMILES | SW480 rerep | TDP1 cell noCPT | BCR signal inh | DT40 TDP1 CPT | MCF10A rereplic | IL1B secr inh
O=C1N/C(=N/S(=O)(=O)Cc2ccccc2)S/C1=C/c1ccc2c(c1)OCO2 | i | i | ? | i | ? | ?
Cc1cc(C)n(C(C)CC(=O)Nc2ccc(Cl)cc2C)n1 (configuration not stated) | nt | ? | nt | i | nt | nt
CC(=O)OCC(=O)[C@]1(O)C(OC(C)=O)CC2C3CCC4=CC(=O)C=C[C@@]4(C)[C@]3(F)C(O)C[C@]21C (some centres not stated) | nt | i | nt | i | nt | nt
c1ccc(CNc2c(-c3cccc(SC4CCCCC4)c3)nc3ccccn23)cc1 | 6.5µM | ? | i | ? | 18µM | i
O=C(Oc1ccccc1)N1CCC2(CC1)CCN(c1ccccn1)CC2 | nt | ? | nt | 16µM | nt | nt
Brc1ccc(-c2nc3ncccn3c2NC2CCCCC2)o1 | i | ? | i | 16.4µM | ? | i
COc1ccc(NC(=O)CSc2nncs2)cc1S(=O)(=O)N1CCCCC1 | i | i | i | i | i | i
CCOC(=O)c1cc(C)n(CC2CCC(C(=O)Nc3ccc(OC)c(OC)c3)CC2)c1C (configuration not stated) | nt | i | nt | i | nt | nt
COc1ccc(C[C@H]2CN3C(=NC[C@H]3Cc3ccccc3)N2CCNC(=O)CCC2CCCCC2)cc1 | i | 26µM | ? | ? | ? | i
Cc1cccc(C)c1Nc1nnc(SCC(=O)c2ccc(Br)s2)s1 | i | 16.4µM | ? | ? | i | i
CC(=O)c1ccc(NC(=O)/C=C/c2ccc(C)cc2)cc1 | i | i | i | i | i | ?
CC(=O)c1ccc(Nc2ccc(-c3ccccc3F)nn2)cc1 | ? | ? | ? | i | ? | i
COc1ccc(C(C)=NNc2ccc([N+](=O)[O-])cc2S(=O)(=O)Nc2ccccc2C(=O)O)c(OC)c1 | ? | i | ? | i | 9.2µM | i
COc1cccc(C(C)(O)c2nc(-c3ccoc3)cs2)c1 (configuration not stated) | nt | ? | nt | ? | nt | i
c1ccc(C2Nc3ccccc3C3OCCCC23)cc1 (configuration not stated) | ? | ? | i | ? | ? | i
CCOc1cc(/C=N/NC(=O)c2cc(-c3cccnc3)nc3ccccc23)ccc1O | i | 6.5µM | i | i | i | i
COc1ccc(-c2nc3sc(CCNC(=O)c4cc(Cl)ccc4OC)c(C)n3n2)cc1 | nt | 13µM | i | 16µM | nt | nt
COc1cc(CNC(=O)c2sc3ncccc3c2-n2cccc2)cc(OC)c1OC | nt | 10.3µM | nt | 18.4µM | nt | nt
CCCCn1c(Oc2cccc(C(=O)OC)c2)nc2c1c(=O)n(C)c(=O)n2C | nt | i | i | i | nt | nt
CN(CC(=O)Nc1ccccc1Cl)C(=O)c1cc2c(s1)CCCCC2 | ? | 16µM | nt | ? | i | i
COc1ccc(CC(=O)Nc2nc3ccccc3s2)cc1S(=O)(=O)N1CCOCC1 | i | ? | ? | ? | i | i
COc1cc2oc(=O)cc(CN(Cc3ccccc3)Cc3ccccc3)c2cc1Cl | nt | i | nt | i | nt | i
CC(=O)N1CCc2cc(NC(=O)C3(C)CCN3Cc3ccc(C(C)C)cc3)ccc21 (configuration not stated) | nt | ? | nt | ? | nt | i
COc1ccccc1NC(=O)c1cc(N)cc(C(=O)Nc2ccccc2OC)c1 | i | ? | nt | 23.1µM | i | i
COc1ccc(/C=N/N=C/c2ccc(OC)c(OC)c2)cc1OC | i | i | i | i | i | i
SMILES | SW480 rerep | TDP1 cell noCPT | BCR signal inh | DT40 TDP1 CPT | MCF10A rereplic | IL1B secr inh
COc1cccc(CN(C)CCCn2cnc(C(=O)Nc3ccc(C)c(C)c3)n2)c1 | i[9.22 µM] | ? | nt | 21µM | i | i
Clc1ccc(-c2nnc(NCc3ccccc3)c3ccccc23)cc1 | i | ? | ? | ? | ? | -94
CCOc1cc(/C=N/NC(=O)CN2CCOCC2)ccc1OCc1ccccc1 | i | ? | i | i | i | i
CCOc1ccc(NC(=O)CSC2=C(C#N)C(c3ccc4c(c3)OCO4)CC(=O)N2)cc1 (configuration not stated) | i | i | ? | i | i | -55.1
Fc1cccc(Cc2noc(CN3CCC(c4ccncc4)CC3)n2)c1 | i | 13µM | i | 18.4µM | i | i
Cc1ccc2nc(-c3cccc(Br)c3)c(Cc3ccccn3)n2c1 | nt | ? | nt | 21µM | nt | i
O=C(CC1N=C2c3ccccc3N=C(SCc3cccc(Cl)c3)N2C1=O)NC1CCCCC1 (configuration not stated) | nt | 18.4µM | i | 16.4µM | nt | nt
COc1cccc(NC(=S)NC(=O)c2cncc(Br)c2)c1 | 18µM | ? | nt | i | i | i
CCOc1ccc(N(Cc2cc3ccc(C)cc3[nH]c2=O)S(=O)(=O)c2ccccc2)cc1 | 21µM | ? | i | ? | 21µM | ?
Cc1ccc(-n2ncc3c(NCC(C)C)ncnc32)c(C)c1 | nt | ? | ? | 23.1µM | nt | nt
COC(=O)CCCC(=O)NCC1(N(C)Cc2ccccc2)Cc2ccccc2C1 | ? | ? | i | i | ? | i
CC(O)(c1ccc(F)c(F)c1)c1nc(-c2cnc3ccccc3c2)cs1 (configuration not stated) | nt | 15µM | nt | 16µM | nt | i
Cc1noc(C)c1CSc1nc2ccccc2nc1NS(=O)(=O)c1ccc(Cl)cc1 | i | 12µM | i | 15µM | 2.6µM | i
CC1CC=C(O)C12OCC(C)(C)CO2 (configuration not stated) | i | i | nt | i | i | i
O=C(CCSc1ccc(Cl)cc1)N1CCN(c2ccc(O)cc2)CC1 | ? | i | i | i | ? | i
COc1ccc(NC(=O)CS(=O)(=O)Cc2nc(-c3ccc(C)cc3)oc2C)cc1 | i | i | i | i | i | i
CC1CC1C(=O)N(C)CC(=O)Nc1ccc(Cl)c(C(F)(F)F)c1 (configuration not stated) | i | ? | i | ? | i | i
Cc1nnc2n(Cc3ccccc3)c(=O)c3c4c(sc3n12)CCCC4 | nt | nt | i | nt | nt | nt
Cc1ccc(CCNC(=O)c2coc3nc4ccccc4nc23)cc1 | ? | 29.1µM | i | ? | ? | i
COc1ccc(NS(=O)(=O)c2ccc3oc(SC)nc3c2)cc1 | i | 9.2µM | i | 12µM | ? | i
